Activity calls are given as the source filed them. Rule for the calls: active = hit-call score of the fitted dose curve at least 0.9, where 1 is the maximum; inactive = score below 0.9.

The target of the assay is human CDK2/CyclinA CMGC Kinase, CDK2 (gene 1017) (UniProt P24941). Description: ERF_FR_ENZ_hCDK2: Eurofins (ERF) Enzymatic Radiometric [Km ATP] KinaseProfiler LeadHunter Assay for human CDK2/CyclinA CMGC Kinase. As for the experimental part:
ERF_FR_ENZ_hCDK2 is a biochemical, single-readout assay that uses extracted gene-proteins in a cell-free assay. Measurements were taken 0.5 hour after chemical dosing in a 96-well plate. See CDK2 /CyclinA Human CMGC Kinase Enzymatic LANCE Assay [Km ATP], Cerep.ERF_FR_ENZ_hCDK2 is an assay component calculated from the ERF_FR_ENZ_hCDK2 assay. It is designed to measure enzyme activity using a type of enzyme reporter as detected by fluorescence intensity with LANCE technology.Data from the assay component ERF_FR_ENZ_hCDK2 was analyzed at the assay endpoint, ERF_FR_ENZ_hCDK2, in the positive analysis fitting direction relative to DMSO as the negative control and baseline of activity. Using a type of enzyme reporter, loss-of-signal activity can be used to understand changes in enzymatic activity as they relate to gene CDK2. To generalize the intended target to other relatable targets, this assay endpoint is annotated to the kinase intended target family, where the subfamily is serine/threonine kinase.
CDK2/cyclinA (h) is incubated with 8 mM MOPS pH 7.0, 0.2 mM EDTA, 0.1 mg/mL histone H1, 10 mM MgAcetate and [gamma-33P]-ATP (specific activity and concentration as required). The reaction is initiated by the addition of the Mg/ATP mix. After incubation for 40 minutes at room temperature, the reaction is stopped by the addition of phosphoric acid to a concentration of 0.5%. […]
`O=C(/C=C/c1ccc(O)cc1)CC(=O)/C=C/c1ccc(O)cc1`: the compound was called inactive.
For `COc1cc(CCC(=O)CC(=O)CCc2ccc(O)c(OC)c2)ccc1O` the value was “inactive”.
